Out of some 310,000 compounds screened, about 14,000 (4.5%) showed an effect of 50% or more. Effects have a minus sign here. Many of the other results were omitted from the sample, so strong results are more common in it than they were.

From publication PMC4336329 (PLoS ONE, 2015) come the findings set out here.
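Note: peak tail current of the secondary pulse compared with the same well before compound.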

In this assay the target is human ether-à-go-go-related gene (hERG) potassium channel (human, UniProt Q12809). Description: primary screen, population patch clamp on CHO cells stably expressing hERG; higher = less effect of the substance.
human ether-à-go-go-related gene (hERG) potassium channel, sequence (Q12809 whole entry, looked up): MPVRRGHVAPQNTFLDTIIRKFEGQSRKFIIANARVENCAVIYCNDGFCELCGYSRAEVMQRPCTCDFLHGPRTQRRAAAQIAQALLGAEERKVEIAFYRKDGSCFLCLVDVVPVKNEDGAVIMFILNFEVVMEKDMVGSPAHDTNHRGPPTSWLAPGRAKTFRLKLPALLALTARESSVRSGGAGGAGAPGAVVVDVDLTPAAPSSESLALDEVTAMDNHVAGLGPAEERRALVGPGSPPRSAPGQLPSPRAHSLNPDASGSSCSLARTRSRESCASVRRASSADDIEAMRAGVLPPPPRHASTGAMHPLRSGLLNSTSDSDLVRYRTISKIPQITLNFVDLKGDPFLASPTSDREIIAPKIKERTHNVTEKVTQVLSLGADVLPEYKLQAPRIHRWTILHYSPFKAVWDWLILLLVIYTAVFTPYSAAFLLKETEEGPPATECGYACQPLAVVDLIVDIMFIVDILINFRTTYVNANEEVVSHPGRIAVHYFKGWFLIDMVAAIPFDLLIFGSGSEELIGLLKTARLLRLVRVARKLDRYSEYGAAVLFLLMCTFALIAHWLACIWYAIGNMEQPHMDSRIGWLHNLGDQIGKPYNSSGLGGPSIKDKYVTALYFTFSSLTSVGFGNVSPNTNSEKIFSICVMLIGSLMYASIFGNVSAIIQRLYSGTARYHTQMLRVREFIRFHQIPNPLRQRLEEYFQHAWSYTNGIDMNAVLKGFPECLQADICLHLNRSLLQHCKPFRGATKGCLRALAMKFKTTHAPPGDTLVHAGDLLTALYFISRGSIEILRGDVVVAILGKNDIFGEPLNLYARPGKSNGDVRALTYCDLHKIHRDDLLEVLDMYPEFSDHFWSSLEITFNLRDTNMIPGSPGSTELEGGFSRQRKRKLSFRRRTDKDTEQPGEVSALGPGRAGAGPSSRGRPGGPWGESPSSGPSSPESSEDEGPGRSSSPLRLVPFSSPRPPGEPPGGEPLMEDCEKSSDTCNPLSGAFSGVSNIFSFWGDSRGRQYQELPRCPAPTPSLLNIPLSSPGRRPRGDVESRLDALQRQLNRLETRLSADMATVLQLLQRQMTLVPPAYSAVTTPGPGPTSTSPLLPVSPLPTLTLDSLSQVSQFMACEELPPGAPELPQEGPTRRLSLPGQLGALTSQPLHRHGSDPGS
Turning to `CC(C)c1nc(N2CCOCC2)c(C#N)c2c1COC(C)(C)C2`, the “hERG current change (%, negative = inhibition) at 10uM” value amounted to 9.56%.

For the compound `Fc1cccc(Cl)c1Cn1nnc(-c2ccc(N3CCOCC3)cc2)n1`, the “hERG current change (%, negative = inhibition) at 10uM” value is reported as 8.99%.

As for `Cc1ccc(N/N=C/c2ccncc2)cc1.Cl`, the “hERG current change (%, negative = inhibition) at 10uM” value was determined as 4.03%.

For the compound `O=C(O)C(=O)O.O=[N+]([O-])c1ccc(CNC2CCCc3ccccc32)cc1` (stereo not drawn), the “hERG current change (%, negative = inhibition) at 10uM” value was -51.7%.

`Nc1nc(CN2CCN(c3ccccn3)CC2)nc(Nc2ccc(F)cc2)n1`: the “hERG current change (%, negative = inhibition) at 10uM” value is given as -67.4%.

For the compound `O=C(NCC1CCN(Cc2ccc(F)cc2)CC1)Nc1cc(F)ccc1F`, the “hERG current change (%, negative = inhibition) at 10uM” value is -65.1%.

On to `C#CCNC(=O)C1=C[C@@H](c2cn(C(C)=O)c3ccccc23)C[C@@H](OCCCCO)O1`, for which the “hERG current change (%, negative = inhibition) at 10uM” value was found to be -40.1%.

For `CN1CCc2c(C#N)c(N3CCCCC3)nc(NCc3ccccc3)c2C1`, the “hERG current change (%, negative = inhibition) at 10uM” value was -2.02%.

With `CSc1ccc(C(=O)C2CCCN(C)C2)cc1` (stereo not drawn), the “hERG current change (%, negative = inhibition) at 10uM” value is reported as -23.1%.

For the compound `CCN(CC)CCNC(=O)c1ccc(NC(=O)c2ccc(Cl)c(S(=O)(=O)N3CCCCCC3)c2)cc1.Cl`, the “hERG current change (%, negative = inhibition) at 10uM” value is -24%.

Take `CCOc1ccc(CNc2ccc3c(c2)ncn3C(C)(C)C)cc1`: the “hERG current change (%, negative = inhibition) at 10uM” value is recorded as -58.6%.

As for `CCN(CC)CCNC(=O)c1ccc(NC(=O)C2CCN(c3ncnc4sc(C)c(C)c34)CC2)cc1`, the “hERG current change (%, negative = inhibition) at 10uM” value is -29.8%.

Consider `CC1=C(C(=O)OCC(Cl)(Cl)Cl)N2C(=O)C(NC(=O)Cc3ccccc3)C2SC1` (stereo not drawn), for which the “hERG current change (%, negative = inhibition) at 10uM” value is reported as 15.5%.

Take `Cc1cccc(-n2ncc3c2CCCC3NC(=O)Cc2c(C)noc2C)c1C` (stereo not drawn): the “hERG current change (%, negative = inhibition) at 10uM” value is recorded as 15.9%.

`O=C(NCc1cccnc1)C(Cl)(Cl)Cl`: the “hERG current change (%, negative = inhibition) at 10uM” value is 0.208%.

For the compound `COc1ccc(NC(=O)c2sc(SC)nc2N)cc1`, the “hERG current change (%, negative = inhibition) at 10uM” value was -0.0249%.

On to `COc1ccc(S(=O)(=O)Cc2ccc(C(=O)N3CCN(c4cc(Cl)ccc4C)CC3)o2)cc1`, for which the “hERG current change (%, negative = inhibition) at 10uM” value was determined as 9.01%.

Take `CCC(C)NC(=O)Cn1c(=O)sc2ccccc21` (stereo not drawn): the “hERG current change (%, negative = inhibition) at 10uM” value is on record as 4.15%.

For the compound `O=C1NCCc2c1[nH]c1ccccc21`, the “hERG current change (%, negative = inhibition) at 10uM” value is reported as -77%.

With `CC(=O)c1cccc(NC(=O)C(C)OC(=O)c2cc(=O)[nH]c3ccccc23)c1` (stereo not drawn), the “hERG current change (%, negative = inhibition) at 10uM” value is -0.987%.

For `COc1cccc(OC)c1CN1CCCC(C(=O)c2ccccc2SC)C1` (stereo not drawn), the “hERG current change (%, negative = inhibition) at 10uM” value was -72.6%.

Regarding `CCOc1cc2c(cc1OCC)-n1cccc1C(c1ccccc1OC)NC2.Cl` (stereo not drawn), the “hERG current change (%, negative = inhibition) at 10uM” value is given as -7.52%.

On to `Cc1cccc(NC(=O)NCC2CC2)c1`, for which the “hERG current change (%, negative = inhibition) at 10uM” value is given as 4.74%.

Take `COc1ccc(NC(=O)OCC(C)C)cc1OC`: the “hERG current change (%, negative = inhibition) at 10uM” value is 15.9%.

In the case of `CCc1cccc2c(C(=O)COC(=O)C3=NNC(=O)CC3)c[nH]c12`, the “hERG current change (%, negative = inhibition) at 10uM” value is recorded as -51.6%.

As to `COc1cccc(Nc2nc(N)c([N+](=O)[O-])c(N3CCOCC3)n2)c1`, the “hERG current change (%, negative = inhibition) at 10uM” value is recorded as -14.2%.

With `COc1ccc2[nH]c3c(=O)n(Cc4ccncc4)cnc3c2c1`, the “hERG current change (%, negative = inhibition) at 10uM” value is -11%.

Turning to `O=C(Nc1ccc(NC(=O)c2cccs2)cc1)c1ccc2c(c1)OCCO2`, the “hERG current change (%, negative = inhibition) at 10uM” value is listed as 15.6%.

Regarding `CCOC(=O)Cn1c(S(=O)(=O)Cc2ccccc2Cl)nc(-c2ccccc2)c1-c1ccccc1`, the “hERG current change (%, negative = inhibition) at 10uM” value is on record as -6.2%.

With `COc1ccc(C)cc1S(=O)(=O)N(C)CC(=O)N1CCN(C)CC1`, the “hERG current change (%, negative = inhibition) at 10uM” value amounted to 2.65%.

As to `COc1ccccc1C(=O)NCc1ccc(-c2nc3ccccc3s2)cc1`, the “hERG current change (%, negative = inhibition) at 10uM” value is listed as -11%.

`O=c1c2c3c(sc2n2cnnc2n1CCc1ccccc1)CCCC3`: the “hERG current change (%, negative = inhibition) at 10uM” value was -20.5%.

Take `CS(=O)(=O)c1ccc(C(=O)NC2CCCc3ccccc32)cc1` (stereo not drawn): the “hERG current change (%, negative = inhibition) at 10uM” value worked out at 20%.

`CCOC(=O)c1c(NC(C)=O)sc2c(O)cccc12`: the “hERG current change (%, negative = inhibition) at 10uM” value is on record as 2.36%.

For the compound `CCOC(=O)N1CCN(C(=O)C2CCCN(S(=O)(=O)c3ccc(F)cc3)C2)CC1` (stereo not drawn), the “hERG current change (%, negative = inhibition) at 10uM” value is recorded as -10.1%.

For `COc1ccccc1NS(=O)(=O)c1cc(C)ccc1C`, the “hERG current change (%, negative = inhibition) at 10uM” value was 4.55%.

In the case of `CC(NC(=O)/C(C#N)=C/c1ccc(Cl)c([N+](=O)[O-])c1)c1ccccc1` (stereo not drawn), the “hERG current change (%, negative = inhibition) at 10uM” value is given as 4.7%.

For the compound `O=C1Nc2ccc(C(F)(F)F)cc2N2CCCC12` (stereo not drawn), the “hERG current change (%, negative = inhibition) at 10uM” value is -1.52%.

Regarding `COc1ccc(-c2csc(-c3cccnc3)n2)cc1C`, the “hERG current change (%, negative = inhibition) at 10uM” value is given as -3.79%.

As to `Cc1ccc(NC(=S)N2CCCC2)cc1Cl`, the “hERG current change (%, negative = inhibition) at 10uM” value was 11.5%.

Turning to `Cc1cccc(OCC(=O)N2CCN(S(C)(=O)=O)CC2)c1`, the “hERG current change (%, negative = inhibition) at 10uM” value is 11.2%.

For the compound `O=C(CCN1CCN(C/C=C/c2ccccc2)CC1)Nc1ccccc1F.O=C(O)C(=O)O`, the “hERG current change (%, negative = inhibition) at 10uM” value was -75.1%.

Consider `COc1cccc(/C=N/NC(=S)NCCc2ccccc2)c1`, for which the “hERG current change (%, negative = inhibition) at 10uM” value turned out to be 10.5%.

Turning to `Cc1cc(C)n2nc(N)c(N=Nc3ccccc3)c2n1`, the “hERG current change (%, negative = inhibition) at 10uM” value is listed as -3.32%.

Consider `CCC(C)(C)c1ccc(O)cc1`, for which the “hERG current change (%, negative = inhibition) at 10uM” value was 6.62%.
